For part of these data: Entries with a potency or affinity are not part of this list.

Assay [1] concerns the target Protein translocase subunit SecA (Escherichia coli (strain K12)) (UniProt P10408). The experiment in a line: Assay to Identify E. coli SecA ATPase Inhibitors. The conditions noted are these: 30 µM. On the set-up: scale not given: direction of the effect not stated beside the values. The format is functional.
Assay [2] addresses T1, Ubiquitin-activating enzyme e1, putative (Leishmania donovani (strain BPK282A1)) (UniProt E9BSI1).
T1 sequence (whole entry): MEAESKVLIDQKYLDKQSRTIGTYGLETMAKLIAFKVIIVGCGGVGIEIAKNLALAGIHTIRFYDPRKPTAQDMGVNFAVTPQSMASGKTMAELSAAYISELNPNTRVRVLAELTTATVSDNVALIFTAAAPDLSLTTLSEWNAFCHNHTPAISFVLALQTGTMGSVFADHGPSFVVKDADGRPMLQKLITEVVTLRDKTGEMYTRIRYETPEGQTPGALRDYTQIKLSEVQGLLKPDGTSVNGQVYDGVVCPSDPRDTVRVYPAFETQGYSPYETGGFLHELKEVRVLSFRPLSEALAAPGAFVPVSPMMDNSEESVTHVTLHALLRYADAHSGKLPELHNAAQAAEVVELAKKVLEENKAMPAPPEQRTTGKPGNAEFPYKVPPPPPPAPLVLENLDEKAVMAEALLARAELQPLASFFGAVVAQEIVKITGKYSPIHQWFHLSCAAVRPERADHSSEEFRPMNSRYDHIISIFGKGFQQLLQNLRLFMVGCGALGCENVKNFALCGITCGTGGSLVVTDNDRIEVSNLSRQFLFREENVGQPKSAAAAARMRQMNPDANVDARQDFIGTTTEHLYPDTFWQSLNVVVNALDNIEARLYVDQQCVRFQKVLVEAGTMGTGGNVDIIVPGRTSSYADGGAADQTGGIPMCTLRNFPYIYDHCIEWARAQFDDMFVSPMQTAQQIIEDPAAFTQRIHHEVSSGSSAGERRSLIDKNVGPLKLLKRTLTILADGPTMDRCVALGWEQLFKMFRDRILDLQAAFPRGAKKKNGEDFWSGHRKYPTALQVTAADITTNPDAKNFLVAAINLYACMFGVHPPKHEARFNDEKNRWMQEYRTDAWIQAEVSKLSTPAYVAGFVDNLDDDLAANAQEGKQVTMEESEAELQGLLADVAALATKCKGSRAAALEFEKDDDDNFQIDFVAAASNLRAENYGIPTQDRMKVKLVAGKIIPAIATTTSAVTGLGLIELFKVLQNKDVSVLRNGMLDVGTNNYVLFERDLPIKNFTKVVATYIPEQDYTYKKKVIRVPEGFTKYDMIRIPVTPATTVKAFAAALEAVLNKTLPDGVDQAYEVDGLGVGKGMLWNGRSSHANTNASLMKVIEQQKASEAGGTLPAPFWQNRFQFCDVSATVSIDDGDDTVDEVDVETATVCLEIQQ
The experiment in a line: Leishmania donovani Ubiquitin Activating Enzyme (LdE1). As to conditions: 30 µM. On the set-up: scale not given: direction of the effect not stated beside the values. It counts as functional.

For assay [3], the target named is T2, Aspartate--tRNA(Asp/Asn) ligase (Mycobacterium tuberculosis (strain ATCC 25618 / H37Rv)) (UniProt P9WFW3). Further: in the data most compounds retested in dose-response had high values.
T2 sequence (whole entry): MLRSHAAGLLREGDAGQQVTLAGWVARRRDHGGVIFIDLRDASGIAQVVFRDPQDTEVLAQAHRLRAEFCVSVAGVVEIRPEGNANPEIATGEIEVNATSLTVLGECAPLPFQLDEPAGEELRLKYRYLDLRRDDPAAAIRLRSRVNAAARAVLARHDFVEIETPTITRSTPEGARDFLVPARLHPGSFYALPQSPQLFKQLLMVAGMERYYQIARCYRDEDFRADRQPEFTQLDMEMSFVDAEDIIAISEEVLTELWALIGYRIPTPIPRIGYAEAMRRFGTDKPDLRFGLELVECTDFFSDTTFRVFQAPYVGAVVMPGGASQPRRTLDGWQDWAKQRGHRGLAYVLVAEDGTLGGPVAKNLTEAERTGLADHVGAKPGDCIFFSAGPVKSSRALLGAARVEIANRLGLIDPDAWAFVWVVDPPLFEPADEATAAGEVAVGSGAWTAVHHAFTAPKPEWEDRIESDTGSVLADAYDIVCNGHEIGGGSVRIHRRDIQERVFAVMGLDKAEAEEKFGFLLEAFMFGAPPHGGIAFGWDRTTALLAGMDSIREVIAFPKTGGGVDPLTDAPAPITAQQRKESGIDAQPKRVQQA
The experiment in a line: Assay for Asp RNA synthetase-1 from Mycobacterium tuberculosis. The format is functional. Also on record: scale not given: direction of the effect not stated beside the values. The conditions noted are these: 30 µM.

Assay [4] concerns the target AMP-activated protein kinase, AMPK (Homo sapiens) (UniProt P54646+O43741+P54619+Q9UGJ0+Q9Y478+Q13131+Q9UGI9). Description: AMP-dependent Kinase enzyme assay. An in vitro enzyme assay that detects ADP turnover that is directly proportional to AMPK activity. This uses naive AMPK that is activated during the assay with MK-8722. The format is functional. On the set-up: scale not given: direction of the effect not stated beside the values. The conditions noted are these: 30 µM.

In assay [5] the target is Sialic acid-binding Ig-like lectin 9 (Homo sapiens) (UniProt Q9Y336). The experiment in a line: Hs-Siglec9 ALPHAscreen SOP 20170721. The conditions noted are these: 10 µM. On the set-up: scale not given: direction of the effect not stated beside the values. (Alpha assays give light when donor and acceptor beads are brought close together.)
The test system of assay [6] is Trypanosoma cruzi. The experiment in a line: Trypanosoma cruzi phosphomannomutase and mannose-1-phosphate guanylyltransferase assay. The conditions noted are these: 10 µM. The format is functional. On the set-up: scale not given: direction of the effect not stated beside the values.
In assay [7] the target is T3, Arginase-2, mitochondrial (Homo sapiens) (UniProt P78540).
T3 sequence (whole entry): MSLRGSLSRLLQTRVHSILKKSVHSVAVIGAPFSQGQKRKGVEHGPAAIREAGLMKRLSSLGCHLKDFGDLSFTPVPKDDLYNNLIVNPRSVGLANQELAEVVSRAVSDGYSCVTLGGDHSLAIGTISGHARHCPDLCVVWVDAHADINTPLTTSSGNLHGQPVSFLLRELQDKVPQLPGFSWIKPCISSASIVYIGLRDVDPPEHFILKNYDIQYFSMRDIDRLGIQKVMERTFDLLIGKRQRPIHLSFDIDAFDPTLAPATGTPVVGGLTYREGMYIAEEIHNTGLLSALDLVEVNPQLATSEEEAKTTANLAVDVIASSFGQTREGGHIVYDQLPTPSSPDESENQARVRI
Description: in vitro enzyme assay to detect the production of urea directly proportional to the activity of Arginase II. As to conditions: 33.3 µM. On the set-up: scale not given: in the data most compounds retested in dose-response had high values. It counts as functional.

The target in assay [8] is T4, Proteasome subunit beta (Trypanosoma cruzi) (UniProt O96673).
T4 sequence (whole entry): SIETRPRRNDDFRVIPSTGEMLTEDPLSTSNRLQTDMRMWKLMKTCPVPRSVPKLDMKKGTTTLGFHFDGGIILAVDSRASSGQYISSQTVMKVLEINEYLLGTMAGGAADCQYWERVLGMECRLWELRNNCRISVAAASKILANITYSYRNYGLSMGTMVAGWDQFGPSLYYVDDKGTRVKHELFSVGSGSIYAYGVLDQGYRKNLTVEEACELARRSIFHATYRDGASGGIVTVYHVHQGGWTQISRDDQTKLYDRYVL
The experiment in a line: Trypanosoma cruzi proteasome chymotrypsin-like activity (TcProtChymo) assay. On the set-up: scale not given: in the data most compounds retested in dose-response had high values. As to conditions: 9.37 µM. It counts as functional.

The species entered for assay [9] is Homo sapiens. The experiment in a line: To identify inhibition of the IFN signalling (Jak-Stat) pathway via expression of an eGFP reporter gene under the control of an IFN-stimulated response element (ISRE) containing MxA promoter. It counts as functional. On the set-up: scale not given: direction of the effect not stated beside the values. The conditions noted are these: 30 µM.

Assay [10] deals with Shiga toxin 2 (Escherichia coli O157:H7) (UniProt P09385+P09386). The experiment in a line: E. coli 0.157:H7 Shiga Toxin SOP - stx2 screening assay. The format is functional. Also on record: scale not given: direction of the effect not stated beside the values. The conditions noted are these: 30 µM.
Assay [11] has as its target T5, Tyrosyl-tRNA synthetase, putative (Trypanosoma cruzi (strain CL Brener)) (UniProt Q4DSP6).
T5 sequence (whole entry): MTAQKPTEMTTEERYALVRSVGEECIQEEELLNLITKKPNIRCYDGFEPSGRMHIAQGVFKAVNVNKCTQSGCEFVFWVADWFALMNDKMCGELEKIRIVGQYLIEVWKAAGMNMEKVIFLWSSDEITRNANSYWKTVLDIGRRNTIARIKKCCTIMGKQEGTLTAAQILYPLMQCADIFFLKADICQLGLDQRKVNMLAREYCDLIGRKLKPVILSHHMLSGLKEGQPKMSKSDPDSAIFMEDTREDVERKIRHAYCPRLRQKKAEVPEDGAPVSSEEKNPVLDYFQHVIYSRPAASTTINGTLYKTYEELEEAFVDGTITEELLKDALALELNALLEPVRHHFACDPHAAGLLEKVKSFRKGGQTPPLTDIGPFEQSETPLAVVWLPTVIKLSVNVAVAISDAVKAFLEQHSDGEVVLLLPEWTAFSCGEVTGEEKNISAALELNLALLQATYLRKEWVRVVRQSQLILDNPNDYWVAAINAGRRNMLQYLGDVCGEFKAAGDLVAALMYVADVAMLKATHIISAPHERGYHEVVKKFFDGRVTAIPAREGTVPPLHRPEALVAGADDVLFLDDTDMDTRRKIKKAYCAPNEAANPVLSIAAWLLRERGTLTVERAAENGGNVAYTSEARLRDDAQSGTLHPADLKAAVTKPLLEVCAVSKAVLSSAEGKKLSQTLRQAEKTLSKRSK
Description: Trypanosoma cruzi tyrosyl tRNA synthetase (TcYRS) _High Tyrosine SOP. It counts as functional. On the set-up: scale not given: in the data most compounds retested in dose-response had high values. As to conditions: 30 µM.

In assay [12] the target is T5, Tyrosyl-tRNA synthetase, putative (Trypanosoma cruzi (strain CL Brener)). The experiment in a line: Trypanosoma cruzi tyrosyl tRNA synthetase (TcYRS) SOP. It counts as functional. On the set-up: scale not given: direction of the effect not stated beside the values. As to conditions: 30 µM.
Assay [13] has as its target Chromo domain-containing protein 1 (Saccharomyces cerevisiae (strain ATCC 204508 / S288c) (Baker's yeast)) (UniProt P32657). Description: ScCHD-1 Enzyme Inhibition Assay. Also on record: scale not given: in the data most compounds retested in dose-response had high values. It counts as functional. As to conditions: 30 µM.
In assay [14] the target is T6, Methionyl-tRNA synthetase, putative (Leishmania donovani (strain BPK282A1)) (UniProt E9BF75).
T6 sequence (whole entry): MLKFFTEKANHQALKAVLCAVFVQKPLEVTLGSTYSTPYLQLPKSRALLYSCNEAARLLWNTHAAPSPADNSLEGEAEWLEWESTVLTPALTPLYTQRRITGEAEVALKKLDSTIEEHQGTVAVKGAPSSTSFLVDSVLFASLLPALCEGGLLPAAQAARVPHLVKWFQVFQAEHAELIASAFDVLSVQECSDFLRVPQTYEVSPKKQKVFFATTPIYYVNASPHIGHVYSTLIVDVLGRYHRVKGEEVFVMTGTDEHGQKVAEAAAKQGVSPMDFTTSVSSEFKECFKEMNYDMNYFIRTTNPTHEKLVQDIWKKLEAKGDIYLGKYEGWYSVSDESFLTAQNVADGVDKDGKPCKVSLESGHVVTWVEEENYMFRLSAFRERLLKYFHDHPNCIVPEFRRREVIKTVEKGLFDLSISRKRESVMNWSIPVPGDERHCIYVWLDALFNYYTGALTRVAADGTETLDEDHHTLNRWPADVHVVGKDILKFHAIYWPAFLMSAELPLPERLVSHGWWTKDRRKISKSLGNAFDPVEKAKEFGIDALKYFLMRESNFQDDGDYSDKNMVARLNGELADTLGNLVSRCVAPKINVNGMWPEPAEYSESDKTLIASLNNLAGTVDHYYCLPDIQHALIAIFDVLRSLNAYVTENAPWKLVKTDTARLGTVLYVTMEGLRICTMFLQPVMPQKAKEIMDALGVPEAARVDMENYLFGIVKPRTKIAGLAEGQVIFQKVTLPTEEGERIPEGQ
Description: Leishmania donovani Methionine tRNA synthetase (LdMetRS):v7. Dose response assay. The format is functional. Also on record: conc 80 nM, time 150 minutes.

Sequence of Protein translocase subunit SecA (Escherichia coli (strain K12)) (P10408 whole entry): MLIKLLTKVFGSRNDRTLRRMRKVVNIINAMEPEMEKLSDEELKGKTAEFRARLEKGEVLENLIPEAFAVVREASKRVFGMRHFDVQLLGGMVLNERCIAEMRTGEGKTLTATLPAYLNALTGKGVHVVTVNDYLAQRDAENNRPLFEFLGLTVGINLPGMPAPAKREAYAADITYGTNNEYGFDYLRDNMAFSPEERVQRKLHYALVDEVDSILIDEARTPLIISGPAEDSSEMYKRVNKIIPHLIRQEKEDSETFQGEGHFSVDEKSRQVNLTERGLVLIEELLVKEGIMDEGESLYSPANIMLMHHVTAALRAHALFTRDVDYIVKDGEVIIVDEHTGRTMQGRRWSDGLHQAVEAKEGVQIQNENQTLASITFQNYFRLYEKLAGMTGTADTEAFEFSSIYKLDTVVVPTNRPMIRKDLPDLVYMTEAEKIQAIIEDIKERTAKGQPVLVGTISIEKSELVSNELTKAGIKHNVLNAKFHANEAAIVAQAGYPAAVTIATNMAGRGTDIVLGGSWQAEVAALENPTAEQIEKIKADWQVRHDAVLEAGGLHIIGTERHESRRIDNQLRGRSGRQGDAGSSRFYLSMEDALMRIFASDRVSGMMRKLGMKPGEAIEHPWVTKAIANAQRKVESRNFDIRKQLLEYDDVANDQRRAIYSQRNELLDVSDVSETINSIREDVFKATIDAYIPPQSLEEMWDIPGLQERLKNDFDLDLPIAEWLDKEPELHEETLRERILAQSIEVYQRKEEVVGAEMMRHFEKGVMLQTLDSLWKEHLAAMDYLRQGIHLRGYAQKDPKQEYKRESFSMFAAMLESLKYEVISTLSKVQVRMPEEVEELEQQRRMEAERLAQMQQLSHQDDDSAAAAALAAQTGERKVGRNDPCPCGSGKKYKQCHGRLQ
Sequence of Chromo domain-containing protein 1 (Saccharomyces cerevisiae (strain ATCC 204508 / S288c) (Baker's yeast)) (P32657 whole entry, the tested form may be a part): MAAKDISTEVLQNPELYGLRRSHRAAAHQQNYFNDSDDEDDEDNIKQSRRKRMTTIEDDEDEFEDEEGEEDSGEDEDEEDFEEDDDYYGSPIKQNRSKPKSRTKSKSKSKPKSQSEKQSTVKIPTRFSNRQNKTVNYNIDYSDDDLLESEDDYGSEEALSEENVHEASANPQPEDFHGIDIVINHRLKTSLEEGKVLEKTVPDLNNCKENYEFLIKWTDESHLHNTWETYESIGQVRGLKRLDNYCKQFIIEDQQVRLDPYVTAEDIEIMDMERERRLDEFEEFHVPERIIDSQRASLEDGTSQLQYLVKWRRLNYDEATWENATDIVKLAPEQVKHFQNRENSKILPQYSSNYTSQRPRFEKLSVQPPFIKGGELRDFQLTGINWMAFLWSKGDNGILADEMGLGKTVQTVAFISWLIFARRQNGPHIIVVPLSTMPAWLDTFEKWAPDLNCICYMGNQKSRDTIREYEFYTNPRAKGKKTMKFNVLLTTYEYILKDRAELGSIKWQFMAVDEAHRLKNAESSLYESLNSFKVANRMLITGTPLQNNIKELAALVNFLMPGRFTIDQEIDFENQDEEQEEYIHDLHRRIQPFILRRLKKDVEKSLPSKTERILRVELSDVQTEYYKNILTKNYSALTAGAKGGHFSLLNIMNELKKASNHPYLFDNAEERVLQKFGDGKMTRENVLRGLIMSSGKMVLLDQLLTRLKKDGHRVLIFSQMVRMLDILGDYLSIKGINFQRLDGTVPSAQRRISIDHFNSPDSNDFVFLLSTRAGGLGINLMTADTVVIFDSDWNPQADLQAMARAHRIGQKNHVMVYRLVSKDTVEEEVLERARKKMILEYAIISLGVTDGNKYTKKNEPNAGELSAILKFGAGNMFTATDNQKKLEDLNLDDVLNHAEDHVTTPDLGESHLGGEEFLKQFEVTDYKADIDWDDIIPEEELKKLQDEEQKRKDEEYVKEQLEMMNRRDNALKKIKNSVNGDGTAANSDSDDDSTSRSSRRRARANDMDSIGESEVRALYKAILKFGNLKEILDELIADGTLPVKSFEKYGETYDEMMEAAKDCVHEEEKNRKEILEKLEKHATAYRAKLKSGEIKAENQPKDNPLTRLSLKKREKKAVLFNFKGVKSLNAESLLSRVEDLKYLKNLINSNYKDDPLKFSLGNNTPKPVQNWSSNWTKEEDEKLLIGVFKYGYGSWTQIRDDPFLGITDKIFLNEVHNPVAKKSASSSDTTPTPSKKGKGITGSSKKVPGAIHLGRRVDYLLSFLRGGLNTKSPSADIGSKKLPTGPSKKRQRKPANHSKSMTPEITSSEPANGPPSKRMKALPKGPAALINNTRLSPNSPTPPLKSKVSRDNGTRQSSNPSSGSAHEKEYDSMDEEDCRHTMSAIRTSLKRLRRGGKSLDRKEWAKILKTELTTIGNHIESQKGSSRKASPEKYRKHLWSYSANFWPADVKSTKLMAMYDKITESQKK
Sequence of Sialic acid-binding Ig-like lectin 9 (Homo sapiens) (Q9Y336 whole entry): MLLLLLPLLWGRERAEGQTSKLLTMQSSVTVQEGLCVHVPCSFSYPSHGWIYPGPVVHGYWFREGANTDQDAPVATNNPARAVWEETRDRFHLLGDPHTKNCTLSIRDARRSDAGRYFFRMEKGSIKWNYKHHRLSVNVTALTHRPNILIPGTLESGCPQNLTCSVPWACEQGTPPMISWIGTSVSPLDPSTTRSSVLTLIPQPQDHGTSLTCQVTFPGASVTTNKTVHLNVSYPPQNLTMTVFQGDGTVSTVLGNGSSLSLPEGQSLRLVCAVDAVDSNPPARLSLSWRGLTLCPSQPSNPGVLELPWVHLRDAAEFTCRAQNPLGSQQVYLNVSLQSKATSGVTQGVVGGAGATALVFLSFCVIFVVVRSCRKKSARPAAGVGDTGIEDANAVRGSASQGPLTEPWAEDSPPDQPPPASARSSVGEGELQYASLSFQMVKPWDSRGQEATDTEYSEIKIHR

As for `O=C(Nc1cccnc1)[C@H]1CN(Cc2nccs2)C[C@H]2OCC[C@@H]12`, the Percent Effect was -4.22% in assay [1]; 2.67% in assay [2]; -1.01% in assay [3]; 6.75% in assay [4]; -6.59% in assay [5]; -0.591% in assay [6]. For the same molecule, the Percent Effect was -0.233% in assay [7]; 3.61% in [8]; 15% in [9]; -17.1% in assay [10]; -2.13% in [11]; -6.41% in assay [12]. Moreover, the Percent Effect in [13] amounted to 2.83%.
In the case of `Cc1nc(N2CCN(C(=O)C(C)C)CC2)c2c3c(sc2n1)CC(C)CC3` (stereo not given), the PXC50 in [14] (MAX_EFFECT 28.46347607) and in [14] (MAX_EFFECT 29.26208651) was under 4 in each case.
With `O=C(c1ccnnc1)N1C[C@@H]2OCCN(CCN3CCCC3)[C@@H]2C1`, the Percent Effect was 3.18% in assay [1]; 0% in assay [2]; 0.474% in assay [3]; -5.06% in assay [4]; 4.92% in [5]; -2.64% in assay [6]. Also, the Percent Effect in assay [7] is -1.59%; in assay [8] it was 12.7%; in assay [9], -3.96%; in assay [10], -4.98%; in [11], 6.49%; in assay [12], 2.56%. Also, the Percent Effect in [13] came to 6.02%.
Turning to `FC(F)(F)c1cc(-c2cccs2)nc(N2CCN3CCCC3C2)n1` (stereo not given), the PXC50 in [14] (MAX_EFFECT 13.05483029) and in [14] (MAX_EFFECT 13.8381201) was under 4 each time.

Values taken from ChEMBL document CHEMBL3988442, “University of Dundee, Small-Polar-MMV Screening Library” (2021).
